High-throughput results (PubChem BioAssay)
Mdm2 MdmX PPI – inhibitors of human Mdm2/MdmX interaction | inhibition, % at 8 µM | O15151+Q00987 | SaOS-2 split-luciferase Mdm2/MdmX complementation, luminescence | 330,000 tested, 3% active;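 active = inhibition of at least 50% at 8 µM in the primary screen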
Target sequence (O15151 whole entry, looked up): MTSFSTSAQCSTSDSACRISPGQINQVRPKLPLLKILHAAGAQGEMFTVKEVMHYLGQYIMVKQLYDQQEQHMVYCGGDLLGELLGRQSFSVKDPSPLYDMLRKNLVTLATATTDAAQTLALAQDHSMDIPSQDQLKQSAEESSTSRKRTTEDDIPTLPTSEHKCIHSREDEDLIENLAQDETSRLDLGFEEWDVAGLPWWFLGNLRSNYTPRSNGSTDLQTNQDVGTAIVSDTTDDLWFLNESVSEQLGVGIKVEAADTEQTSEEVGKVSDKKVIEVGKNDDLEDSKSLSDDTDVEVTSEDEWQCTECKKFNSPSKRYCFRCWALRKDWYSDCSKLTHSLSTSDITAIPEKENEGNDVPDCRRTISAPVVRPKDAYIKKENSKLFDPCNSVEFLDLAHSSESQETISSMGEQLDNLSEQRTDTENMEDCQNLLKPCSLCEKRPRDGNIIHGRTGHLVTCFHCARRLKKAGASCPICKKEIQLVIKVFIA
Target sequence (Q00987 whole entry, looked up): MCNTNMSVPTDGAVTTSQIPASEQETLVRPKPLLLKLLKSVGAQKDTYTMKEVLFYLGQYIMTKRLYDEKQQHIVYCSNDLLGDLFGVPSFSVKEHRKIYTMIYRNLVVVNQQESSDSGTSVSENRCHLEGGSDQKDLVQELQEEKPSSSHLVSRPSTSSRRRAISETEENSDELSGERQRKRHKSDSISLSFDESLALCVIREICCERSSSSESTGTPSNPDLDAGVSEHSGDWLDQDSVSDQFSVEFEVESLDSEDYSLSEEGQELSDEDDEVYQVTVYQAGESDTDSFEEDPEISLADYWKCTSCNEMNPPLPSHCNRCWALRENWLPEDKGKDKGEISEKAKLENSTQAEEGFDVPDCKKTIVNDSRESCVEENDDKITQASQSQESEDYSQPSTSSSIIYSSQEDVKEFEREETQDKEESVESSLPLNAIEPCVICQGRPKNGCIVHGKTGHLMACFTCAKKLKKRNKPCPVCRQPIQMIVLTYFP
NR3A LBD binder – modulates the human NR3A ligand-binding domain; NR3A LBD differential scanning fluorimetry, Tm shift; 0% = protein alone, 100% = glycine-bound protein; Tm shift relative to glycine control, % at 25 µM; 340,000 tested, 2.5% active; AID 1259313;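 active = melting temperature shift of at least 10% of the positive control shift, at one fixed dose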
CSC inhib – blocks cancer stem cells | AID 2717 | inhibition, % at 7.5 µM | 300,000 tested, 1.1% active | cancer stem cell-like cells viability, luminescence; in the data active = inhibition above about 75%; tested in HMLE shEcad cells
MPTP block – inhibitors of mitochondrial permeability transition pore. isolated mouse mitochondria, Ca2+ swelling absorbance, 30 min. 360,000 tested, 1.4% active. AID 602449. inhibition, % at 10 µM;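 active = inhibition of 50% or more, scaled per plate between neutral and stimulator controls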
Beta cell apopt – beta cell apoptosis inhibition | INS-1E cytokine-induced death, ATP luminescence, 48 h; percent of positive-control rescue, neutral wells zero | AID 435005 | 300,000 tested, 0.8% active | protection from apoptosis, % (test concentration not listed);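 active = Every replicate reaches about 75%, or at least half do and their mean reaches it too, limit read from the data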;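 note: higher means more ATP so stronger rescue from cytokine killing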
Gli-Sufu block – blocks Gli-Sufu signaling in a luciferase reporter; AID 588413; Sufu-KO-LIGHT fibroblasts, Gli luciferase reporter luminescence; 340,000 tested, 0.74% active; inhibition, % at 5 µM;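 active = inhibition above about 55%, limit read from the data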
Gli antag conf – confirmation of Gli-SUFU pathway antagonists; shares compounds with Gli-Sufu block; Sufu-KO-LIGHT cells, Gli luciferase reporter, luminescence; inhibition, % at 5 µM; 2,500 tested, 40% active;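 active = mean inhibition at 5 µM reaching about 45%, limit read from the data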
Gli cytotox – cytotoxicity counter-screen for Gli-SUFU antagonists | shares compounds with Gli-Sufu block | Sufu-KO-LIGHT cells cytotoxicity, ATP luminescence | cytotoxicity, % at 5 µM | 2,500 tested, 32% active;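 active = mean cytotoxicity at 5 µM above about 25%, limit read from the data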;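 note: cells exposed to compound overnight for roughly 16 to 18 hours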
Wnt3a counter – inhibits Wnt3a reporter, counter-screen for Gli-SUFU antagonists. shares compounds with Gli-Sufu block. Wnt-LIGHT cells, Wnt3a-driven luciferase reporter, luminescence. inhibition, % at 6.25 µM. 2,500 tested, 20% active. AID 651995;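 active = mean inhibition above about 25%, limit read from the data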
Of the large screens only hits and unclear results are named; the others gave an inactive call (follow-up assays come after a bar, where shown); ! = a repeat was not active. Most compounds without a hit are left out; they make up all but 6.6% or so of the library.

O=C1NC[C@H](CCCCN2C[C@H](Cc3ccc(O)cc3)N(CCc3ccc(O)cc3)C(=O)C2=O)N(CCc2ccc(O)cc2)C1=O	none (no result: Mdm2 MdmX PPI, NR3A LBD binder, CSC inhib, Beta cell apopt, Gli-Sufu block)
COc1cccc(-c2nc(NCCN3CCOCC3)c3ccccc3n2)c1O	Gli-Sufu block 98.4 (no result: Beta cell apopt) | Gli antag conf inactive | Gli cytotox inactive | Wnt3a counter inactive
CCOC(=O)C(C(=O)OCC)C(C)(C)/C(C)=N\Nc1ccc([N+](=O)[O-])cc1[N+](=O)[O-]	none | Gli antag conf inactive | Gli cytotox 29 | Wnt3a counter 69
CC(=O)c1c(C)[nH]c(C(=O)CSc2nnc(-c3cccs3)n2Cc2ccccc2)c1C	none
CS(=O)(=O)N(CC(=O)Nc1ccccc1Cl)c1ccc(Cl)cc1	none
O=C(Nc1cccc(C(F)(F)F)c1)C1CCN(S(=O)(=O)c2ccc(N3CCCC3=O)cc2)CC1	none | Gli antag conf 58 | Gli cytotox inactive | Wnt3a counter inactive
Nc1nc2n(n1)C(c1ccco1)CC(c1ccc(Cl)cc1Cl)N2 (centres undefined)	none | Gli antag conf inactive | Gli cytotox inactive | Wnt3a counter inactive
Cc1cc(C)cc(C(=O)NCC(=O)OCC(=O)NCC(F)(F)F)c1	none
CC(=O)OCC1=C[C@@H]2OC(=O)C3=CO[C@@H](O[C@@H]4O[C@H](CO)[C@@H](O)[C@H](O)[C@H]4O)[C@H]1[C@@H]32	none
Cc1ccc(-c2cn(-c3ccccc3)c3[n+]2CCCS3)cc1	Beta cell apopt 111, Gli-Sufu block 83! | Gli antag conf 87 | Gli cytotox 45 | Wnt3a counter 45
O=[N+]([O-])c1ccc(-c2ccc(S(=O)(=O)NCCN3CCCC3)cc2)cc1	none (no result: Beta cell apopt) | Gli antag conf inactive | Gli cytotox inactive | Wnt3a counter inactive
O=C(CCN1C(=O)/C(=C/c2ccccc2)SC1=S)Nc1cccnc1	none
COc1ccc(-c2c(-c3cc(OC)cc(OC)c3)n(C)c3ccc(-c4ccc(SC)cc4)cc23)cc1	none
CNc1cncc(-c2ccc(C)cc2)n1	none (no result: Mdm2 MdmX PPI, NR3A LBD binder, CSC inhib, Beta cell apopt, Gli-Sufu block)
COc1ccc2c(c1)C(C)(Cc1ccc(C(=O)c3ccccc3)cc1)C(=O)N2 (centres undefined)	none (no result: Mdm2 MdmX PPI, NR3A LBD binder, CSC inhib, Beta cell apopt, Gli-Sufu block)
Cc1ccc(CSc2ccc3nnc(-c4cccnc4)n3n2)cc1	none | Gli antag conf inactive | Gli cytotox inactive | Wnt3a counter inactive
C=C1C(=O)OC2C=C(CO)C3OC3C3OC3(C)CC(OC(=O)/C(=C/C)COC(C)=O)C12 (centres undefined)	Gli-Sufu block 68 (no result: Mdm2 MdmX PPI, CSC inhib, Beta cell apopt) | Gli antag conf 61 | Gli cytotox inactive | Wnt3a counter 57
CN(C(=O)c1cccc(C(F)(F)F)c1)C1CCCc2ccccc21 (centres undefined)	none
N#Cc1c(N)nc2c(c1-c1ccco1)CCCCC2	Gli-Sufu block 98 (no result: CSC inhib) | Gli antag conf inactive | Gli cytotox inactive | Wnt3a counter inactive
COc1ccc(C(=O)N2CCCCCCC2)cc1OC1CCN(C(C)C)CC1	Gli-Sufu block 65 | Gli antag conf inactive | Gli cytotox inactive | Wnt3a counter inactive
O=C(O)CCCCCCCCCCCNC(=O)NC12CC3CC(CC(C3)C1)C2	none
Cc1cc(S(=O)(=O)N2CCOCC2)ccc1OCC(=O)Nc1ccc(F)cc1	none (no result: Beta cell apopt)
Cc1nc2ccccn2c1C(=O)NC1CCCc2ccccc21 (centres undefined)	Gli-Sufu block 56 | Gli antag conf inactive | Gli cytotox inactive | Wnt3a counter inactive
CCN(CC)S(=O)(=O)c1cc(NC(=O)CNc2cccc(S(=O)(=O)N3CCOCC3)c2)ccc1C	Gli-Sufu block 95 | Gli antag conf 46 | Gli cytotox 36 | Wnt3a counter inactive
CCCCN1CC(COCc2ccccc2)Oc2cccc(Oc3ccc(C)cc3)c2S1(=O)=O (centres undefined)	none (no result: Mdm2 MdmX PPI, CSC inhib, Beta cell apopt)
Cc1cccc(CCN2C(N(C)C)=NC[C@@H]2CC(C)C)c1	none | Gli antag conf 56.3 | Gli cytotox inactive | Wnt3a counter inactive
CCN(Cc1ccc(NC(C)=O)cc1)CC1CCCN(CCc2cccc(OC)c2)C1 (centres undefined)	Gli-Sufu block 61 | Gli antag conf inactive | Gli cytotox inactive | Wnt3a counter 50
Nc1nc(SCC(=O)Nc2ccc(Cl)cn2)n[nH]1	none
CCN(CC)S(=O)(=O)c1ccc(OCC2CCCCO2)c([N+](=O)[O-])c1 (centres undefined)	none
CCOc1ccc2[nH]c3c(N4CCN(C(=O)c5ccco5)CC4)ncnc3c2c1	Gli-Sufu block 60 | Gli antag conf 50 | Gli cytotox inactive | Wnt3a counter inactive
COc1ccccc1CNC(=O)C(=O)NCCC1CCCCN1S(=O)(=O)c1ccc(C)cc1 (centres undefined)	none | Gli antag conf inactive | Gli cytotox inactive | Wnt3a counter inactive
N#Cc1cccc(NC(=O)CNc2cccc(S(=O)(=O)N3CCCC3)c2)c1	Gli-Sufu block 66 | Gli antag conf inactive | Gli cytotox inactive | Wnt3a counter inactive
Cc1cc(/C=C(\C#N)C(=O)NCCc2c[nH]c3ccccc23)c(C)n1C	none
Clc1ccc(SCc2csc(N3CCOCC3)n2)cc1	none
CC(Sc1nnc(-c2cccnc2)n1N)C(=O)NCCC1=CCCCC1 (centres undefined)	none (no result: CSC inhib, Beta cell apopt)
C[C@H](CO)N1C[C@H](C)[C@@H](CN(C)Cc2ccc(Cl)c(Cl)c2)Oc2c(NS(=O)(=O)c3cn(C)cn3)cccc2C1=O	none (no result: CSC inhib)
O=c1nc(N/N=C/c2ccccn2)cn[nH]1	CSC inhib 82, Gli-Sufu block 67 | Gli antag conf 71 | Gli cytotox 33 | Wnt3a counter 78
COC(=O)c1ccc(NC(=O)NCCCl)cc1	none
Cn1c(SCC(=O)NCc2ccc(F)cc2)ncc(C(=O)Nc2ccccc2)c1=O	none | Gli antag conf inactive | Gli cytotox inactive | Wnt3a counter inactive
Cn1c(=O)[nH]c(=O)c2c1ncn2CCN1CCOCC1	Gli-Sufu block 92 | Gli antag conf inactive | Gli cytotox inactive | Wnt3a counter inactive
CNC(=O)C[C@H]1C(=O)N(c2ccc(OC)cc2)C[C@@H]1CSC	none (no result: Mdm2 MdmX PPI, NR3A LBD binder, CSC inhib, Beta cell apopt, Gli-Sufu block)
CC(C)OCCCNC(=O)c1ccc(CS(=O)(=O)c2cccc(C(F)(F)F)c2)o1	none | Gli antag conf inactive | Gli cytotox inactive | Wnt3a counter inactive
O=C(O)c1cc2nc(C3CC3)cc(C(F)(F)F)n2n1	Gli-Sufu block 56 | Gli antag conf inactive | Gli cytotox inactive | Wnt3a counter inactive
COc1ccc(NC(=O)c2cccs2)cc1OC	none
COc1cc(C(C)=O)ccc1OCC(=O)N1CCCC1c1ccc2c(c1)OCCCO2 (centres undefined)	none (no result: Mdm2 MdmX PPI, NR3A LBD binder, CSC inhib, Beta cell apopt, Gli-Sufu block)
CNc1ccccc1C(C)(C)c1cc(-c2cccc(OC)c2)no1	Gli-Sufu block 70.9 (no result: CSC inhib) | Gli antag conf 76.0 | Gli cytotox 42.3 | Wnt3a counter inactive
